Values without a mark were called inactive. Active and inactive are the calls of the source. Unless noted, no stated cut-off is given here; in the data, active means inhibition above about 25%; inactive means the rest.
What was measured:
[1] = molecular target: Nuclear receptor coactivator 1 (Homo sapiens) (UniProt Q15788); experiment: SRC1 coactivator transcriptional activity inhibitors, confirmation, cell-based, luminescence, quadruplicate (AID 588820;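 active means mean inhibition above 46.68%, the untreated control wells mean plus 3 SD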;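 further: 0% = DMSO wells and 100% = gossypol 36 µM treated wells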); settings: HEK293 GAL4-SRC1 luciferase reporter, at 3.6 µM, hits give high values
Sequence of Nuclear receptor coactivator 1 (Homo sapiens) (Q15788 whole entry, looked up, the tested form may be a part): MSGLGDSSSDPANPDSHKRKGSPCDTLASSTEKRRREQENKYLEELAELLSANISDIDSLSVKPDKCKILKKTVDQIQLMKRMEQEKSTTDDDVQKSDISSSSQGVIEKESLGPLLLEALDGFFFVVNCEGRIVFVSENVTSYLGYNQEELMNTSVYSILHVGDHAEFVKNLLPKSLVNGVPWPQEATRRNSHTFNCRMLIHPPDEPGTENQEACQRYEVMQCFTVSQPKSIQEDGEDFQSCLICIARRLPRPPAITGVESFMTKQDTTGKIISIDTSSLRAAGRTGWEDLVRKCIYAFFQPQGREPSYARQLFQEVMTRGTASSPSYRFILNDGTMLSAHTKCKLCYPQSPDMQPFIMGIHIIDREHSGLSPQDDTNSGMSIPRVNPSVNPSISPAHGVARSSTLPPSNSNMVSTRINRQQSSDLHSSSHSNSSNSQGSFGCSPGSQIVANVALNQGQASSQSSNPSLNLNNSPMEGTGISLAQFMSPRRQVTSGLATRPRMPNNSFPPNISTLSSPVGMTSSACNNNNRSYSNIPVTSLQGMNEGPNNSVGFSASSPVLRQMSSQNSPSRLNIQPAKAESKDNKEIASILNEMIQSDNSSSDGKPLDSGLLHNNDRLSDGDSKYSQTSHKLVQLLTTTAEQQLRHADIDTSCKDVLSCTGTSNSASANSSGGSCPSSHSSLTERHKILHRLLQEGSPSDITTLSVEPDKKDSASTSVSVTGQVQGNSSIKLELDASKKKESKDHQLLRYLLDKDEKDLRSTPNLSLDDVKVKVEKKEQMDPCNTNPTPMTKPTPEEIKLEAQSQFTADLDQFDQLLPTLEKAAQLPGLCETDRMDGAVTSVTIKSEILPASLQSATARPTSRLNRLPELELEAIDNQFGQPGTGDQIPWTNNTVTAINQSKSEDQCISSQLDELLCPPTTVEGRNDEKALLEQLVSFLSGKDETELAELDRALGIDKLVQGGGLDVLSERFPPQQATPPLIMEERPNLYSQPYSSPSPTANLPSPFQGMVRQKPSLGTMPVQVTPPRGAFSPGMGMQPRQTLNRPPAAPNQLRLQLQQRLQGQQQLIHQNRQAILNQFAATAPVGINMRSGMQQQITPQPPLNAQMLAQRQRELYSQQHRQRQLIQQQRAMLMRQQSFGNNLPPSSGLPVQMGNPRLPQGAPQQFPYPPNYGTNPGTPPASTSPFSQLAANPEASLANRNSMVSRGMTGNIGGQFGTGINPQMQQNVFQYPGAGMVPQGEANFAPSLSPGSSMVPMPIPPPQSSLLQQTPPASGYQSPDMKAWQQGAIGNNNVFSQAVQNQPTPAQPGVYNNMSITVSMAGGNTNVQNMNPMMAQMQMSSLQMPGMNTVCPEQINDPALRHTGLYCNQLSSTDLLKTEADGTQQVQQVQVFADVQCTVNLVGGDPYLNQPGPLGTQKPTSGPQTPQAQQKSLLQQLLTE

[2] = VP16 transactivation inhibitors, counter-screen for SRC1 inhibitor project, cell-based, luminescence, high throughput (AID 588824); settings: cell-based VP16 transactivation luciferase luminescence; at 3.6 µM; hits give high values

SMILES	inhibition [1] [%]	inhibition [2]
O=C(Nc1sc2c(c1C(=O)NCCCO)CCCC2)c1ccccc1	-30.3	-14.6%
O=C(NCc1ccco1)c1cccc(NC(=O)c2ccco2)c1	28.5	50% (active)
CCc1nc2c(OCc3c(C)noc3C)cccn2c1N(C=O)Cc1ccccc1	-4.23	-5.1%
O=C(CSc1ccccc1)Nc1nnc(-c2ccco2)o1	1.78	-4.61%
CCOc1ccc(CCN2C(=S)N([C@@H](CC(C)C)CN3CCC[C@@H]3CN3C(=S)NC[C@@H]3CC(C)C)C[C@@H]2CC(C)C)cc1	3.98	5.15%
O=C(O)c1ccccc1-c1c2cc(I)c(=O)c(I)c-2oc2c(I)c(O)c(I)cc12	18.7	15.7%
COc1ccc(-c2cc(C(=O)N(C)CC(=O)Nc3cccc(F)c3)c3ccccc3n2)cc1OC	-19.1	-8.17%
Cc1nc2ccccc2c2oc(C(=O)Nc3ccc(C(C)C)cc3)cc12	-6.16	-1.6%
CCCCc1ccc(NC(=O)Nc2c(C)n(C)n(-c3ccccc3)c2=O)cc1	-11	7.24%
O=C1NC(=S)N/C1=C/c1ccc2c(c1)OCO2	10.2	16.3%
CCc1nnc(NC(=O)CCC(=O)NCc2ccccc2Cl)s1	10.2	6.37%
COc1ccccc1NS(=O)(=O)c1cc(NC(=O)C(C)(C)C)ccc1N1CCOCC1	-45.2	-32.5%
O=C(COc1ccc([N+](=O)[O-])cc1)Nc1ccccc1C(=O)NC1CC1	2.87	-1.57%
CC(=O)c1ccc(S(=O)(=O)N2CCN(CCOc3ccc(Br)cc3)CC2)cc1	2.32	25.4% (active)
COc1cc(C)c(/C=C(\C#N)C(=O)Nc2ccc(C)cc2)cc1C(C)C	-24	0.73%
COc1ccc(CCNC(=O)C(=O)NCC2CCCN2S(=O)(=O)c2ccccc2)cc1OC (stereo not given)	-20.3	-7.77%
COc1ccc(CN2CCN(C(=O)CCC(=O)Nc3nnc(C(F)(F)F)s3)CC2)cc1F	-1.74	-4.2%
Cc1ccccc1C(=O)Nc1cc(NC(=O)c2ccccc2C)cc(C(=O)O)c1	-14.1	-11.4%
CC1CCc2c(sc3ncnc(N4CCOCC4)c23)C1 (stereo not given)	40	26.6% (active)
COc1ccc(C2CC(c3ccc(Br)cc3)=NN2C(=O)CSC2=NCCS2)cc1 (stereo not given)	7.19	10.6%
CC(C)Cn1c(N)c(C(=O)COC(=O)c2cc3ccccc3cc2O)c(=O)n(C)c1=O	14.6	8.44%
Cc1ccc(S(=O)(=O)N2[C@@H](c3cccc(Cl)c3)C(C(=O)OC(C)(C)C)=CC[C@H]2c2ccc(C(C)C)cc2)cc1	0.74	11.2%
CCCc1cc(=O)oc2cc(O[C@@H]3O[C@H](CO)[C@@H](O)[C@H](O)[C@H]3O)ccc12	-9.52	-11.7%
CCN(CC(=O)Nc1c(F)cccc1F)C(=O)/C=C/c1ccc(S(=O)(=O)N2CCCCCC2)cc1	-10.1	6.23%
CCCCC(=O)NC(c1cccc([N+](=O)[O-])c1)c1ccc2cccnc2c1O (stereo not given)	13.2	24%
O=C(Nc1ccc(F)cc1F)c1c(C(F)(F)F)ccnc1Oc1cccc(C(F)(F)F)c1	-2.06	-3.8%
CCOc1cccc2cc(C(=O)N3CC(C)OC(C)C3)c(=O)oc12 (stereo not given)	-9.95	-2.83%
Cc1nc(N=C(N)N)nc2ccccc12	2.65	-11.1%

SMILES	inhibition [1] [%]	inhibition [2]
Cc1ccc(-n2c(C)nn(CC3CC3)c2=O)cc1	2.58	-3.08%
Cc1nc2ccccc2c(N)c1C(=O)/C=C/c1ccccc1	28.7	31.6% (active)
Nc1c(Cl)ncnc1NCCc1ccc(O)cc1	-6.45	27.9% (active)
Cc1cc(C)c2nc(NNC(=O)c3ccc(S(=O)(=O)N4CCc5ccccc5C4)cc3)sc2c1	32.2	30% (active)
OC[C@@H]1CN(Cc2ccc(-c3ccccc3)cc2)C[C@H](n2cnc3c(NCc4ccncc4)ncnc32)O1	10.1	28.9% (active)
Cc1ccc(S(=O)(=O)Nc2c(NC3CCCCC3)c3ccccc3oc2=O)c(C)c1	15.7	13.5%
CN(Cc1ccc(F)cc1)C(=O)c1cccc(S(=O)(=O)N2CCN(c3ccccc3)CC2)c1	-0.46	15%
Cn1c2ccccc2c(=O)c2ccc(C#CC3(O)CCCCC3)cc21	-132	-43.1%
CCCCCOc1ccc(/C=C/c2c([N+](=O)[O-])c(=O)n(C)c(=O)n2C)cc1	23.6	22.4%
CN(Cc1ccc(OC(F)F)cc1)C(=O)c1cccc(S(=O)(=O)N2CCN(Cc3ccccc3)CC2)c1	-14	35% (active)
CC1=C(C(=O)Nc2ccccc2C(=O)NCc2ccccc2)SCCO1	-7.53	-4.09%
COc1ccc(-c2n[nH]c(=S)n2-c2ccc(C)cc2)cc1	-68.5	-40%
Cc1cc(C)c(S(=O)(=O)N2CCCC2=O)c(C)c1N(C)S(C)(=O)=O	0.14	-4.1%
O=C(NC1CC(=O)N(c2ccccc2)C1)C1CC1 (stereo not given)	-3.45	-9.3%
CCN(c1ccccc1)S(=O)(=O)c1cc(C(=O)Nc2ccc(Br)cc2)ccc1F	16.9	23.2%
CCCCN(C(=O)/C=C/c1ccccc1)C1CCS(=O)(=O)C1 (stereo not given)	-6.12	-4.11%
CCCc1cc(C(=O)N(C)CC(=O)Nc2ccc(OCC)c(OCC)c2)sc1C	20.5	17.3%
COCCN(C(=O)C1=COCCO1)c1c(N)n(Cc2ccccc2)c(=O)[nH]c1=O	-12.3	-15.5%
CCC(C)c1ccc(C(C)NC(=S)NCc2ccc(F)cc2)cc1 (stereo not given)	-3.08	-3.56%
COc1ccccc1OCCn1c(C)c(C=O)c2ccccc21	10.8	8.95%
CC1CC(C)CN(c2ncnc3c2cnn3-c2ccc(Cl)cc2)C1 (stereo not given)	-96.6	-50.9%
C(=N\Nc1nc2ccccc2[nH]1)/c1ccc2ncccc2c1	-40.4	-63.6%
O=C(COC(=O)COc1ccccc1)NCCc1ccccc1	-16.7	-1.43%
CC(=O)C1=C(C)NC2=C(C(=O)CC(C)(C)C2)C1C (stereo not given)	28	15.6%
COc1cccc(NC(=O)CN(C)CC(=O)Nc2ccc(Cl)cc2[N+](=O)[O-])c1	26.6	14.7%
Cc1cc(C)cc(C(=O)Nc2cccc(NC(=O)c3ccco3)c2)c1	-11.1	9.42%
c1ccc(-n2cnc3cc(NCc4cccs4)ccc32)cc1	-69.4	-44.1%

— PubChem BioAssay
